Experimental data as given in the supplement of paper PMC3334620.
Over roughly 33,000 sequences, “E-score (-0.5 to 0.5)” has its median near -0.054; the highest 2% begin near 0.35. Only a selection was taken, and the highest values are over-represented in it overall.

These sequences were tested against T1, Stb5 (UniProt P38699) (assay: PBM E-score (8-mer binding enrichment) (E-score (-0.5 to 0.5)); higher = stronger / more preferred TF binding). Conditions: protein concentration: 200 nM; construct: GST-full length.
T1 sequence: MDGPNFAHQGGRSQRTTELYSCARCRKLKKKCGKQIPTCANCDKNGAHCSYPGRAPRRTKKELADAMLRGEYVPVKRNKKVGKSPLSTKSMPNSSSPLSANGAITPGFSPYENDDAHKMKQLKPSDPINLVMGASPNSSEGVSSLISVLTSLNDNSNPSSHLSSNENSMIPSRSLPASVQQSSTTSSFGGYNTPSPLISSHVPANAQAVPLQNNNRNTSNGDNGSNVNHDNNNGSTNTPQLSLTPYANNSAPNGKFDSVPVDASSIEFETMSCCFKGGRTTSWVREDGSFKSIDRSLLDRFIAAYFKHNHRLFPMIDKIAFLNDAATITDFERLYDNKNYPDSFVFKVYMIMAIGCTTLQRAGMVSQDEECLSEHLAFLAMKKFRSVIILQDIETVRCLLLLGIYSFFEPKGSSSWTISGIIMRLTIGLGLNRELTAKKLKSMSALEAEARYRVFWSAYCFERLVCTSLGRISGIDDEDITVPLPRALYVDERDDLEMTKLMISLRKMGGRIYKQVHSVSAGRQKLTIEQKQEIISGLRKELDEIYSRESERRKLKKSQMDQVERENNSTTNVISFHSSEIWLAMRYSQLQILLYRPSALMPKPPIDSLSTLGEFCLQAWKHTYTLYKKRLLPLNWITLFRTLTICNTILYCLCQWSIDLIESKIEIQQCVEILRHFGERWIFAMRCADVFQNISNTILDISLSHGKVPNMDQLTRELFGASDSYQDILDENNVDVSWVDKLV
Procedure: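 Universal 'all 10-mer' protein binding microarrays (Agilent AMADID 015681) probed with GST-tagged S. cerevisiae TFs (full-length or DBD) made by in vitro transcription/translation (PURExpress), about 100-200 nM. Bound TF was detected with fluorescent anti-GST. Each ungapped 8-mer (which stands for itself and its reverse complement) is scored by the PBM enrichment score (E-score), a modified Wilcoxon-Mann-Whitney statistic from -0.5 to +0.5, computed with the Universal PBM Analysis Suite. Scale: above 0.35 generally sequence-specific binding.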

Point of comparison: ATCTCATA, “PBM E-score” value -0.186. Against it:
- GCAGACGC — higher, -0.0745
- AAAAGCAT — higher, -0.0942
- CTCTCCGA — higher, 0.00777
- ATCTCCGC — higher, 0.406
- ATCTCCCG — higher, 0.124
- ATCTCCAG — higher, 0.0194
- ATCTCCGG — higher, 0.423
- GTCTCCGA — higher, 0.23
- ATCTCCGA — higher, 0.394
- CTCTCCGC — higher, 0.0985
- ATCTCCCC — higher, 0.0718
- AGGCGTTG — higher, -0.11
- AAAAGGGT — lower, -0.27
- CCCAGGAA — lower, -0.286
- TCGAATCA — higher, -0.163
- CCGACCGA — higher, 0.314
- CCGACCGC — higher, 0.284
- CGGACCAC — higher, 0.134
- CGGACCAA — higher, 0.376
- TGGACCCA — lower, -0.218
- TCGACCCA — lower, -0.256
- GGGACCCA — higher, -0.0663
- CGGACCAG — higher, 0.0937
- ACGACCCA — lower, -0.191
- CCGACCGG — higher, 0.382
- CGGACCCA — higher, 0.381
- CCGACCCA — higher, 0.369
- CGAAGAGA — higher, -0.138
- AAAGCGCG — higher, 0.121
- CTGTGCGA — higher, -0.121
- GTTGCAAC — higher, 0.183
- ATGAAAGC — higher, -0.0893
- CGGACCTA — higher, 0.466
- CGGACCGA — higher, 0.4
- AGGACCTA — higher, 0.141
- GGGACCTA — higher, 0.138
- CTGACCGA — higher, -0.0342
- GGGACCGA — higher, 0.257
- ATGGCTTA — higher, -0.119
- ACCCCAGC — higher, -0.0864
- CAATAGCC — higher, 0.0314
- CACATCTG — higher, -0.103
- GGGCCATA — higher, 0.0906
- GGGCCCTA — higher, -0.0134
- AGGCCCTA — higher, -0.0592
- CGGCCATC — higher, 0.157
- CGGCCATA — higher, 0.376
- CGGCCCTA — higher, 0.426
- ACCAGACA — higher, -0.0752
- AAAGTAAG — higher, -0.119
- CATTTTAG — higher, 0.189
- CTTACTGA — higher, -0.164
- AAGAGTCC — higher, 0.118
- AGTGTAAC — higher, -0.175
- GGTGTTTA — higher, 0.425
- AGTGTTTA — higher, -0.0504
- AGTGTTAC — higher, -0.0686
- CGTGTTAC — higher, -0.0374
- GGTGTTAC — higher, 0.4
- GGTGTTAA — higher, 0.447
- CGTGTAAC — higher, 0.134
- CGTGTTTA — higher, 0.112
- TGTGTTAA — higher, -0.145
- GGTGTAAC — higher, 0.381
- CGTGTTAA — lower, -0.191
- ATTCACAC — higher, -0.136
- CCTGATAA — higher, -0.0146
- CCCAACCA — higher, -0.0714
- GATCTAAC — higher, -0.143
- ATACTATG — higher, -0.0158
- ACGCTGCT — higher, -0.0899
- CACTCTCA — lower, -0.237
- ACTTTCCA — higher, -0.0496
- CAGCGGCG — higher, 0.326
- CAGCGGGC — higher, 0.224
- AAGCGGGG — higher, 0.296
- CAGCGGAA — higher, 0.164
- CAGCGGAG — higher, 0.352
- CAGCGGGG — higher, 0.358
- ACCGAACG — higher, 0.308
- ATGAAAGG — higher, 0.0036
- ACCGCCTC — higher, 0.313
- TCCGCCGA — higher, 0.346
- ACCGCCGG — higher, 0.414
- ACCGCCAC — higher, 0.316
- ACCGCCTG — higher, 0.25
- ACCGCAGT — higher, 0.206
- ACCGCCGT — higher, 0.38
- GCCGCCGA — higher, 0.329
- ACCGCCGC — higher, 0.383
- ACCGCCTA — higher, 0.206
- ACCGCCGA — higher, 0.405
- ACGGTTGA — higher, -0.165
- ACTCTTTG — lower, -0.24
- ATCAAGGA — higher, -0.12
- CGCCCCCG — higher, 0.209
- ACCTTTGC — higher, -0.0619
- ACCACCTA — higher, -0.134
- GCCATACA — higher, -0.138
- GTCCTCAA — higher, -0.137
- CACGTCAG — higher, -0.163
- ACCGCCAT — higher, 0.265
- GCCGCCAC — higher, 0.191
- GCCGCCGC — higher, 0.391
- GCCGCCAA — higher, 0.24
- CCCGCCGA — higher, 0.345
- CCCGCCGC — higher, 0.347
- ACCGCCAA — higher, 0.276
- CCCGCCGG — higher, 0.39
- ACCGCCAG — higher, 0.368
- ATACGGGC — higher, 0.103
- TTGGACAA — lower, -0.195
- ATTATTGG — higher, 0.0592
- AGGCCCAG — lower, -0.226
- AGGAGGGG — lower, -0.302
- GTTTTCGA — higher, -0.115
- GTCCCGAA — higher, 0.121
- TCGCGCAA — higher, -0.136
- ATAGACAA — lower, -0.202
- CGTGAGGC — higher, -0.133
- ATTCAGCC — higher, -0.129
- CCCCGCGG — higher, 0.349
- AACCGCGC — higher, 0.273
- CACCGCGA — higher, 0.37
- CCGCGCGG — higher, 0.404
- CCGCGCGA — higher, 0.168
- CCGCGCGC — higher, 0.281
- GACCGCGC — higher, 0.246
- AACCGCGG — higher, 0.347
- CACCGCGC — higher, 0.401
- CACCGCGG — higher, 0.419
- AACCGCGA — higher, 0.272
- TACCGCGA — higher, 0.324
- AATACTCC — higher, 0.173
- GACAGTTA — higher, -0.0979
- AAGACTAG — lower, -0.389
- AGCTACAG — lower, -0.215
- TCAATCCA — higher, -0.0437
- GCGCTAGA — higher, 0.112
- AGCACGGG — higher, 0.199
- ACCACCCA — lower, -0.217
- GGCCTCCC — higher, -0.0321
- CGGTGCAC — higher, 0.0634
- ACACCGTG — higher, 0.416
- ACACCGTC — higher, 0.424
- AGACCGTC — higher, 0.252
- AAACCGTG — higher, -0.0899
- ACACCGTA — higher, 0.346
- CCACCGTC — higher, 0.246
- AACTAGCA — higher, -0.134
- CTTCGGCA — higher, 0.209
- CAGCTGGG — higher, -0.0897
- CTTGGGTA — higher, -0.128
- AAACTCTA — higher, -0.134
- CGGCATGC — higher, 0.273
- CGGCACCA — higher, 0.394
- GGGCATGA — higher, -0.083
- CGGCATCC — higher, 0.224
- AGGCATCA — lower, -0.202
- AGGCACCA — higher, -0.0686
- CGGCACCG — higher, 0.342
- CGGCATCA — higher, 0.387
- CGGCATGA — higher, 0.367
- CTCCCTAC — higher, -0.0607
- AAGTACCA — higher, -0.0936
- AATTACCG — higher, 0.395
- AAGTACCC — higher, 0.0204
- CATTACCG — higher, 0.205
- CAATACCG — higher, 0.332
- AAGTACCG — higher, 0.441
- AATTACCC — higher, 0.0888
- AAATACCC — higher, 0.279
- AAATACCG — higher, 0.432
